PubChem BioAssay AID687001 (Broad Institute, 2013)
Results with a measured potency or affinity are listed apart. Activity calls are given as the source filed them.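 The calls were made as follows: active = signal-lowering compounds whose fitted half-maximal concentration is at or below twice the top tested dose in every run; inconclusive = runs disagree, flat 30 to 70% inhibition, or poor curve fit; inactive = the rest.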

The molecules below were run against Protein S100-A4 (Homo sapiens) (UniProt P26447) (assay: S100A4-myosin IIA binding inhibitor potency, dose response, biochemical, fluorescence polarization, cherry-picked hits (AID 687001)). Settings: FP, S100A4/TAMRA-myosin IIA peptide binding; series mostly up to 11 µM.
Chain of Protein S100-A4 (Homo sapiens) (P26447 whole entry, looked up): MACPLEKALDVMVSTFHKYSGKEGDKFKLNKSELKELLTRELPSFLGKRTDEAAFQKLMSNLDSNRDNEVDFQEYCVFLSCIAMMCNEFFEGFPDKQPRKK

| Structure (SMILES) | outcome |
| --- | --- |
| COc1ccc(OC)c(N2C(=O)CC(=O)NC2=O)c1 | inactive |
| CCOC(=O)c1ccc(N=Cc2c(O)n(-c3ccccc3F)c(=S)[nH]c2=O)cc1 | inactive |
| CCCCn1nnnc1C(c1cccc2ccccc12)N1CCC2(CC1)C(=O)NCN2c1ccccc1 (stereo unspecified) | inactive |
| C=CCN1CC[C@]23c4c5ccc(O)c4OC2C(O)CC[C@@]3(O)[C@H]1C5 (stereo partly specified) | inactive |
| O=Cc1cn(Cc2ccc(Br)cc2)c2ccccc12 | inactive |
| O=C(Cc1cccnc1)N1CCCCN2[C@@H](CO)[C@@H](c3ccc(C#CC4(O)CCCC4)cc3)[C@@H]2C1 | inactive |
| COC(=O)[C@]1(C)C[C@H]1[C@H](NP(=O)(c1ccccc1)c1ccccc1)c1ccccc1 | inactive |
| Cc1c(OC(=O)N(C)C)ccc2c1O/C(=C\c1ccco1)C2=O | inactive |
| Cc1ccccc1C(=O)N1Cc2ccccc2-n2nncc2C1 | inactive |
| O=[N+]([O-])c1cc(Cl)c(Cl)cc1Cl | inactive |
| CN(C)c1cc[n+](CC(O)C[n+]2ccc(N(C)C)cc2)cc1 | inactive |
| CCCCCSc1cc(O)c(C(CNC)C(C)C)cc1OC (stereo unspecified) | inactive |
| O=C(O)Cn1cc(/C=C2\C(=O)NC(=O)N(c3ccc(Br)cc3)C2=O)c2ccccc21 | inactive |
| CCN(CC)C(=O)[C@@H]1C=C2c3cccc4[nH]c(Br)c(c34)C[C@H]2N(C)C1 | inactive |
| CCOC(=O)C1=C(N)OC2=C(C(=O)CC(C)(C)C2)C12C(=O)Nc1ccccc12 (stereo unspecified) | inactive |
| Cc1c(C)c2ccc(OCC(=O)N3CCC(C(=O)O)(c4ccccc4)CC3)cc2oc1=O | inactive |
| CCC12CCN(CC3(O)CC3)C(Cc3ccc(O)cc31)C2(C)C (stereo unspecified) | inactive |
| COC(=O)C1=C(c2cc3ccccc3s2)C[C@@H]2CC[C@H]1N2C(=O)NCc1ccc(C(F)(F)F)cc1 | inactive |
| c1ccc(-c2ccncc2)cc1 | inactive |
| O=C(O)[C@H]1[C@H](CO)[C@H]2Cn3c(ccc(-c4ccncc4)c3=O)[C@@H]1N2C(=O)C1CCCCC1 | inactive |
| COC(C)(C)CCCC(C)C/C=C/C(C)=C/C(=O)OC(C)C (stereo unspecified) | inactive |
